From PubChem
Hits are enriched below; roughly 2% of the tested compounds scored in any of these assays.
KDM4E inh – blocks human JMJD2E demethylase activity. B2RXH2. hit rate 1.6% among 230,000. Potency, µM (top dose mostly 57.1 µM), for inactives: at the top dose activity change, negative = inhibition, hits mostly inhibitors. JMJD2E catalytic domain, FDH-coupled NADH fluorescence (FDH is formaldehyde dehydrogenase);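 also: potency is read from the fitted curve at half-maximal effect; 0% = wells with enzyme and -100% = buffer wells without enzyme; nearly all actives have a fitted effect of over 50% in size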
Six1-Eya2 blk – Six1/Eya2 interaction inhibition | Q15475+O00167 | AlphaScreen GST-Six1/His-Eya2 binding, biochemical; stronger effect = lower value | activity change, % (no concentration beside the values) | hit rate 0.56% among 360,000
Target sequence (O00167 whole entry, looked up): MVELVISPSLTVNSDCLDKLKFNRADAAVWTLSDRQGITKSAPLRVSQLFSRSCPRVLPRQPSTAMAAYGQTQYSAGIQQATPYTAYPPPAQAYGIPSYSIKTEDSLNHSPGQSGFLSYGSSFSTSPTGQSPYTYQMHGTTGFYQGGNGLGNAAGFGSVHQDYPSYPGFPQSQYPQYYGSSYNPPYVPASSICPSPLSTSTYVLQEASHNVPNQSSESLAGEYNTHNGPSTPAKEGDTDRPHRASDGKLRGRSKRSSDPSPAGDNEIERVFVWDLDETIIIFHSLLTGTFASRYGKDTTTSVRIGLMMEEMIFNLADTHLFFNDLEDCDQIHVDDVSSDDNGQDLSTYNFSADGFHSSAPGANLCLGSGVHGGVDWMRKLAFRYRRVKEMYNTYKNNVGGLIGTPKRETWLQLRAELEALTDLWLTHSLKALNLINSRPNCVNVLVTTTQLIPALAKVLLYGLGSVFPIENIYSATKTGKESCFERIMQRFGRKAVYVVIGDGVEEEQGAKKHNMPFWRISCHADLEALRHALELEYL
Target sequence (Q15475 whole entry, looked up): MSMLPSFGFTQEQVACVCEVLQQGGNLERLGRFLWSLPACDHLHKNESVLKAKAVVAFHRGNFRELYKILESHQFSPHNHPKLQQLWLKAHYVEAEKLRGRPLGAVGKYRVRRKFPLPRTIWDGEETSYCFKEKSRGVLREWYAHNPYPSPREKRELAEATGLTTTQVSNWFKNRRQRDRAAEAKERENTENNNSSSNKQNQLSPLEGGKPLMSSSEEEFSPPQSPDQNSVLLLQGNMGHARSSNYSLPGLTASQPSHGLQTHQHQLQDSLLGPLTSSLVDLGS
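AlphaScreen with GST-Six1 and His-Eya2 (5X mix: 250 nM and 500 nM), glutathione donor and nickel acceptor beads; buffer 50 mM Tris pH 8.0, 300 mM NaCl, 1 mM TCEP; 1 h at 37 C in the dark.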
KCNH2 3.1 inh – blocks the human KCNH2 3.1 channel isoform; U2OS KCNH2 3.1, thallium flux FluxOr; stronger effect = lower value; activity change, % (tested at about 1.8 µM); hit rate 0.95% among 340,000; AID 720553;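 active = maximum activity change below -70%; inconclusive = maximum activity change from -70% to -50%; inactive = maximum activity change above -50%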;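 also: thallium influx rate constant from kinetic fluorescence after stimulation buffer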
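Steps: virus added to U2OS suspension (4 h, RT, dark); medium with 10% FBS added, cells plated, 37 C overnight; FluxOr/Red40 loading buffer 45 min RT; stimulation buffer, 2 min kinetic read; rate constant normalized.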
CtBP-E1A inh – blocks the CtBP interaction with E1A; AlphaScreen GST-E1A/His-CtBP binding, 1536-well; stronger effect = lower value; activity change, % (test concentration not listed); hit rate 0.49% among 340,000; AID 651724
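GST-E1A and His-tagged CtBP (125 nM each as 5X stock) were preincubated with pin-transferred compound for 2 h at 37 °C in the dark, then glutathione donor and nickel acceptor beads were added for 1 h before AlphaScreen reading.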
KCNH2 WT inh – inhibitors of human wildtype KCNH2 potassium channel; activity change, % at 1.84 µM; hit rate 0.37% among 340,000; U2OS, BacMam KCNH2, thallium flux FluxOr; stronger effect = lower value;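 active = maximum activity change below -70%; inconclusive = maximum activity change between -70% and -50%; inactive = maximum activity change above -50%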
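U2OS cells were transduced with wild-type KCNH2 virus (2.03 x 10^8 / mL) for 4 h at room temperature, then cultured overnight at 37 C. Thallium flux was read with FluxOr dye. Rate constants were normalized to DMSO controls.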
An asterisk follows results filed as active; ? = inconclusive; . = no result given. Rule as the data show it, unless noted: active = activity change below about -65%; inconclusive = mostly about -30% to -63%; inactive = weaker than that. Unless noted, % is scaled to controls: 0 for no effect and ±100 for the full control effect.

SMILES | KDM4E inh | Six1-Eya2 blk | KCNH2 3.1 inh | CtBP-E1A inh | KCNH2 WT inh
CCn1nnnc1-c1ccc(OC)c(S(=O)(=O)Nc2ccccc2OC)c1 | . | -3 | -2 | 3 | -78*
C=C(C)CN(CC)C(=O)Cn1cnc2c(oc3ccccc32)c1=O | . | 4 | . | 14 | 6
O=C(NCc1ccccc1)c1cc(C2CCCCN2C(=O)c2ccccc2)on1 (stereo unspecified) | . | -8 | . | 0 | .
COc1ccc(Cc2c(O)nc(SCC(=O)c3ccc(OC)cc3)[nH]c2=O)cc1 | 9% | -86* | 12 | . | -3
O=S(=O)(Nc1cc(Sc2cccc3cccnc23)c(O)c2ccccc12)c1ccccc1 | 28µM* | . | . | . | .
O=C(NCCc1ccc(Cl)cc1)Nc1cccc(Cl)c1 | 4% | 14 | -9 | 8 | 1
CCC(=O)N1CCN(c2ccc(Cl)cc2NC(=O)Cc2ccc(Cl)cc2)CC1 | -1% | 3 | -75* | -3 | 22
O=c1c(S(=O)(=O)c2ccc(Cl)cc2)cn(Cc2cccc(F)c2)c2ccc(F)cc12 | 7% | 0 | -82* | -1 | ?
CC(C)(C)NC(=O)CCN(/N=C/c1ccccc1)C1=NS(=O)(=O)c2ccccc21 | . | ? | 5 | -65* | -5
COc1cccc(Nc2nc(CN3CCOCC3)nc3sc4c(c23)CCCC4)c1 | -5% | -20 | -6 | 0 | -134*
COCCCn1c(SCC(=O)Nc2nc3ccccc3s2)nnc1-c1ccoc1C | -2% | -3 | -13 | 7 | 16
CC(N)c1csc(Nc2ccc(C(=O)NCCO)cc2)n1 (stereo unspecified) | . | 0 | . | -10 | .
CC(=O)N(C)c1ccc(NC(=O)c2cnn(C)c2)cc1 | 2% | 8 | -2 | -2 | 18
CCOC(=O)C1(Cc2ccccc2C)CCCN(C(=O)CCC(=O)OC)C1 (stereo unspecified) | . | 2 | 1 | 8 | 9
Cc1ccc(-n2ncc3c(=O)n(CC(=O)NCc4ccco4)cnc32)cc1C | ? | 5 | -85* | 0 | 0
Cc1ccc(S(=O)(=O)N(C)C)cc1NC(=O)COC(=O)c1c(-c2ccccc2)noc1C | . | 0 | -8 | -5 | -4
Fc1cccc(Cl)c1CNc1ccc(N2CCCC2)cc1 | 11µM* | ? | -18 | ? | 5
CC(NC(=O)Cc1ccccc1[N+](=O)[O-])c1ccccc1 (stereo unspecified) | -5% | . | . | . | .
Fc1ccc(NC(=S)NN=Cc2ccccc2Cl)cc1 | . | -20 | -3 | -11 | 2
COc1ccc(N2C(=O)CC(N(CCc3ccccc3)C(=O)c3ccccc3)C2=O)cc1 (stereo unspecified) | 10% | 1 | 0 | -70* | -1
CNC(=O)c1nc[nH]c1C(=O)NC | 1% | 2 | -8 | 1 | -4
CCOC(=O)/C(C#N)=C1/C=CN(Cc2ccccc2)C=N1 | ? | 3 | 7 | 0 | -249*
CC(=O)c1ccc(NC(=S)N2CCCCCC2)cc1 | 2% | -1 | 17 | -4 | -1
CCOCCCNC(=O)/C(C#N)=C/c1ccc(Cl)c([N+](=O)[O-])c1 | 20µM* | -6 | -3 | 4 | -3
Cc1ccc(NC(=O)c2cnn(-c3ccccc3)c2C)cc1 | . | 8 | -3 | . | -5
SMILES | KDM4E inh | Six1-Eya2 blk | KCNH2 3.1 inh | CtBP-E1A inh | KCNH2 WT inh
O=C1[C@@H]2Cc3c([nH]c4ccccc34)C(c3ccc(Cl)cc3)N2C(=O)CN1CCO (stereo partly specified) | . | -6 | 5 | . | -8
O=C(O)c1cccc(-n2cccc2/C=C/[N+](=O)[O-])c1 | ? | ? | 5 | 6 | -4
O=C(O)c1ccc(N=Nc2c(O)ccc3ncccc23)cc1 | . | -94* | 7 | . | 2
Cc1ccc(C(=O)N/N=C/c2ccc(-c3ccccc3[N+](=O)[O-])o2)cn1 | -4% | -69* | 2 | ? | 1
Cc1ccc2c(CC(=O)Nc3ccc(N4CCN(C)CC4)cc3C)coc2c1 | 1% | -2 | -83* | 0 | 31
COc1ccc(Nc2nc(Cl)nc(NCc3ccco3)n2)c(OC)c1 | -6% | -1 | -2 | 1 | -4
Cc1ccccc1COc1ccc(/C=N/NC(=O)c2nnn(-c3nonc3N)c2CN2CCC(C)CC2)cc1 | . | -8 | ? | -4 | -5
Cc1ccc2c(c1)C(=O)N1[C@H]3c4cc(Cl)ccc4OC[C@@H]3[C@H](c3ccccc3)[C@]1(C)C(=O)N2 | . | -7 | -83* | -3 | -7
O=C1N/C(=N/O)S/C1=C\c1ccccc1-n1cccn1 | 3% | -4 | 7 | -21 | 3
O=C(/C=C/c1ccccc1)Nc1cccnc1Oc1ccccc1F | -14% | 20 | -10 | -2 | 1
CCCCOP(=O)(OCCCC)C1(NS(=O)(=O)c2ccccc2)C=CC(=O)c2ccccc21 (stereo unspecified) | 5% | -29 | -82* | -12 | -12
COC(=O)c1c(NC(=O)C2COc3ccccc3O2)sc2c1CCN(Cc1ccccc1)C2 (stereo unspecified) | ? | -15 | -92* | -12 | 3
CCn1c(SCC(=O)OC2CCCCC2)nnc1-c1ccncc1 | -8% | 12 | -1 | -3 | -6
COc1ccc([N+](=O)[O-])cc1NC(=O)COC(C)=O | 3% | 0 | -123* | 14 | -25
N[C@H](C(=O)O)[C@@H]1[C@@H](C(=O)O)C1(F)F | 16µM* | . | . | . | .
O=C(Nc1ccccc1SCC1CSc2nc3ccccc3c(=O)n21)c1cccc(Cl)c1 (stereo unspecified) | 3% | 1 | -84* | -6 | -32
O=C(CCN1C(=O)/C(=C/c2ccccc2F)SC1=S)Nc1cccnc1 | . | 0 | -107* | -4 | -34
Cn1c2ccccc2c2nnc(SCC(=O)Nc3cccc(C(=O)O)c3)nc21 | . | -67* | 2 | ? | -4
O=C(CSc1ccc(-c2cccnc2)nn1)c1ccc([N+](=O)[O-])cc1 | -18% | -14 | -5 | -22 | -6
CNc1nnc(-c2cccc(N(C)C)c2)s1 | ? | 0 | 20 | 2 | -2
COc1cc(/C=N/Nc2nc(C)cc(C)n2)ccc1OC(=O)c1ccco1 | -9% | -1 | 12 | -2 | 17
CCCCC(=O)NC(c1cccc([N+](=O)[O-])c1)c1ccc2cccnc2c1O (stereo unspecified) | . | ? | -45 | . | -20
Cc1cc(NC(=O)c2ccc(NC(=O)C3CC3)cc2)no1 | 7% | -15 | 22 | -10 | 0
Cc1cccc(C)c1NC(=S)N(CCN(C)C)C(C)c1ccccn1 (stereo unspecified) | ? | -83* | 4 | -72* | 9
O=C(N/N=C/c1ccc(-c2ccc(Cl)c(C(=O)O)c2)o1)c1cc2c(ccc3ccccc32)o1 | -4% | ? | -6 | -85* | -5
Cc1ccc(C)c(N(C(=O)CNC(=O)c2ccco2)C(C(=O)NCC2CCCO2)c2ccccc2)c1 (stereo unspecified) | . | 7 | -75* | -21 | -5
